Test results reported in PubChem BioAssay AID1508649 (National Center for Advancing Translational Sciences (NCATS), 2021).
Out of some 43,000 compounds screened, about 830 (1.9%) were called active. Entries that show only a call come without a potency. Inconclusive results (about 30%) are left out. Rule for the calls: active = clear falling dose curves in both reporters; inconclusive = both reporters move, but less clearly or upward; inactive = either reporter flat; the % is the NLuc reporter signal. For the sample, actives were picked, then their nearest neighbours and some compounds at random.

test: Cell-based coincidence reporter assay to measure PMP22 gene transcription in S16 Pmp22-F2sN cells - Primary screen; conditions: S16 Pmp22-F2sN Schwann cells (luciferase reporters placed in the Pmp22 gene), FLuc/NLuc coincidence luminescence, 24 h; series mostly up to 57.5 µM
Text: Assay Provider: Jim Inglese Ph.D. National Center for Advancing Translational Science, National Institutes of Health, Rockville, MD CMT is a heterogeneous group of neurological disorders that affect approximately 1 in 2,500 people. In particular, the most common form of CMT, CMT1A is genetically linked to the duplication of the PMP22 gene which leads to Schwann cell overexpression, thus manifesting itself as a typical case of dose-sensitive diseases. To identify small molecule compounds that can mediate the expression of PMP22 we developed a phenotypic assay screening strategy by utilizing genome editing techniques to construct Schwann cell lines containing novel reporter technology to monitor the transcriptional or translational regulation of PMP22. For high sensitivity we use a bioluminescent reporter system embedded in the 3' UTR of the PMP22 gene (S16(c9) Pmp22-F2sN) to identify compounds that inhibit gene expression. […] We can further discriminate the effect of all transcriptionally active molecules on PMP22 translation or stability with an assay that incorporates a short NLuc peptide (HiBiT) at the C-terminus of expressed PMP22 (S16(f8) PMP22-HiBiT) allowing alpha complementation and luminescence detection of membrane-associated PMP22 protein. These assays were screened against the NCATS Sytravon Library Collection. Miniaturization of these assays to 1536-well plate format for quantitative high throughput screening (qHTS) yielded rich data sets immediately from the qHTS assay (S16(c9) Pmp22-F2sN), when compared with data from a cell viability assay (Cell TiterGlo) to identify compounds that decreased the output signals through cellular toxicity to streamline the selection process of actives for subsequent characterization using the HiBiT assay (S16(f8) PMP22-HiBiT).
Cell-based coincidence reporter assay to measure PMP22 gene transcription in S16 Pmp22-F2sN cells PROTOCOL TABLE (format as described by Inglese J, Shamu CE and Guy RK. 2007) SEQUENCE No. (e.g., 1, 2, 3, etc.); […] (e.g., Cells, Incubation, Reagent, etc.); VALUE and DESCRIPTION. 1. Cells. Add 500-1,000 cells in 4 uL in growth media (DMEM High Glucose, No Phenol Red media + 10% heat-inactivated FBS + 1% Pen/Strep supplemented media) per well into Greiner 1536-well white/solid bottom high base, TC-treated plates. 2. Compounds. Library compounds and controls added at 23nL per well, transferred by Pin Tool. 3. Incubation. Incubate plates at 37C, 5% CO2, 95% RH for 24 h. 4. Reagent. Add 3.5uL Nano-Glo Dual-Luciferase Reporter Assay System reagent 1: Lysis and FLuc reagent per well of Greiner 1536-well plates. 5. Incubation. Incubate plates at room temperature for 10 min., protect from light. 6. Detector. FLuc luminescence measured using CCD-based camera (Viewlux). 7. Reagent. Add 3.5uL Nano-Glo Dual-Luciferase Reporter Assay System reagent 2: Stop&Glo reagent per well of Greiner 1536-well plates. 8. Incubation. Incubate plates at room temperature for 10 min., protect from light. 9. Detector. NLuc luminescence measured using CCD-based camera (Viewlux). NOTES (numbers refer to Sequence numbers above; values are from representative experiments) 6. Luminescence Read #1 (FLuc): Clear filter; Exposure = 10 sec, Gain = High, Speed = Slow, Binning = 2X 9. Luminescence Read #2 (NLuc): Clear filter; Exposure = 1 sec, Gain = High, Speed = Slow, Binning = 2X REFERENCES: 1. Inglese J, Shamu CE and Guy RK, Reporting data from high throughput screening of small molecule libraries, Nature Chemical Biology, 2007, 3(8): 438-441. doi.org/10.1038/nchembio0807-438 2. Yasgar A, Shinn P, Jadhav A, Auld DS, Michael S, Zheng W, Austin CP, Inglese J and Simeonov A, Compound Management for Quantitative High-Throughput Screening. J. Assoc. Lab. Auto., 2008, 13: 79-89. doi: 10.1016/j.jala.2007.12.004
Potency is the fitted concentration of half-maximal effect.

| SMILES | Potency |
| --- | --- |
| CCc1ccc(NC(=O)CSc2nc3c([nH]c4ccccc43)c(=O)n2-c2cccc(OC)c2)cc1 | inactive |
| CCOC(=O)c1scc(-c2ccccc2)c1S(=O)(=O)Nc1ccccc1F | inactive |
| Cc1cc(N2CCN(c3cccc(C(F)(F)F)c3)CC2)n2nc(-c3ccccc3)nc2n1 | inactive |
| O=C(CCc1nc(CN2CCN(S(=O)(=O)c3ccc(F)cc3)CC2)no1)N1CCCCC1 | inactive |
| Cc1cc(F)ccc1NC1(c2ccccc2)C(=O)c2ccccc2C1=O | inactive |
| CC(=O)Nc1cc(C(=O)NCc2ccc(F)cc2)ccc1Sc1ccc(F)cc1 | inactive |
| CC1CCN(CCCNC(=O)CN2C(=O)CSc3ccc(S(=O)(=O)N4CCCCC4)cc32)CC1 | inactive |
| O=c1c2cccnc2n(Cc2cccc(F)c2)c(=O)n1Cc1ccccc1Cl | inactive |
| O=C(CSc1nccn1Cc1ccc(F)cc1)NCc1ccccc1 | inactive |
| O=C(CCCn1c(=O)c2cccn2c2cccnc21)NCc1ccc(F)cc1 | 17.9 µM (active) |
| Cc1ccc(CNC(=O)c2c(O)nc3c(C)cccn3c2=O)cc1 | inactive |
| COc1cccc(C(=O)N(Cc2cccc(Cl)c2)Cc2ccco2)c1 | inactive |
| COc1ccc(Cn2ccnc2SCC(=O)Nc2ccc3c(c2)OCO3)cc1 | inactive |
| CCc1ccccc1NC(=O)Cc1cn(C)c2ccccc12 | inactive |
| Cc1ccc(NC(=O)CN2c3ccccc3S(=O)(=O)c3ccccc32)cc1F | inactive |
| CCCn1c2ccccc2c2cnn(CC(=O)NCC3CCN(Cc4ccc(C)cc4)CC3)c(=O)c21 | 18.9 µM (active) |
| COc1ccc(N2CCN(C(=O)c3c(C)oc4nc(C)nc(N5CCCC5)c34)CC2)cc1 | inactive |
| Cc1cc(C)cc(NC(=O)CCS(=O)(=O)c2cc3c4c(c2)CCN4C(=O)CC3)c1 | inactive |
| CCC1=Nc2cc(C(=O)NCCCOC(C)C)ccc2Sc2ccc(C)cc21 | 8.54 µM (active) |
| Cc1cc(C)cc(-n2c(SCC(=O)NCC3CCCO3)nc3c([nH]c4ccccc43)c2=O)c1 (stereo not drawn) | inactive |
| Cc1ccccc1CSc1nc2c([nH]c3ccccc32)c(=O)n1C | inactive |
| CCOC(=O)c1cccc(NC(=O)c2cc(CN3CCCC3)on2)c1 | inactive |
| COc1cccc(NC(=O)N(Cc2cn(C)c3ccccc23)C2CCCCCC2)c1 | 10.6 µM (active) |
| Cc1ccccc1NC(=O)CCOc1ccccc1 | inactive |

| SMILES | Potency |
| --- | --- |
| CCC(C)c1ccc2oc(-c3ccc(NC(=O)c4cc5ccccc5o4)cc3)nc2c1 (stereo not drawn) | inactive |
| CCOC(=O)c1oc2ccc(S(=O)(=O)n3nc(-c4ccccc4OC)cc3N)cc2c1C | 14.4 µM (active) |
| CCCCOc1ccc(Cn2c(=O)oc3ccc(C)cc32)cc1OC | inactive |
| O=C(c1ccc2c(c1)N(Cc1ccccc1F)C(=O)c1ccccc1S2(=O)=O)N1CCOCC1 | inactive |
| CCc1ccc(NC(=O)CN2CCSc3ccc(S(=O)(=O)N4CCCC4)cc32)cc1 | 17 µM (active) |
| Cc1ccc(NC(=O)Cn2cnc3nc4c(cc3c2=O)CCCC4)cc1Cl | inactive |
| Cc1nnc(C)n1-c1ccc(C(=O)Nc2cccc(Br)c2)cc1 | inactive |
| CCOC(=O)c1cc(OC(=O)c2ccccc2Cl)n(-c2ccccc2)n1 | inactive |
| Cc1ccc(C)c2sc(NC(=O)c3ccc(S(=O)(=O)N4CCCC4)cc3)nc12 | inactive |
| COc1cc(NC(=O)C2CCN(c3cnccn3)CC2)cc(OC)c1 | inactive |
| O=S(=O)(c1ccc2nc(NCc3ccccc3Cl)ccc2c1)N1CCCCC1 | inactive |
| COc1cc(C(=O)NCCc2csc3nc(-c4ccccc4C)nn23)cc(OC)c1OC | inactive |
| O=C(CCc1nc(CN2CCN(S(=O)(=O)c3ccc(Cl)cc3)CC2)no1)N1CCCCC1 | inactive |
| CCCS(=O)(=O)c1ncc(Cl)c(C(=O)Nc2scc(-c3ccccc3)c2C(=O)OCC)n1 | 5.97 µM (active) |
| CCOC(=O)C1CCCN(C(=O)c2ccc3c(c2)sc2nc(-c4ccc(CC)cc4)cn23)C1 (stereo not drawn) | inactive |
| Cc1ccc(Cn2c(C)c3cnn(CC(=O)NCc4ccccc4)c(=O)c3c2C)cc1 | 8.43 µM (active) |
| CCc1ccccc1NC(=O)N1CCN(C(=O)c2nsc3ccccc23)CC1 | inactive |
| Cn1nnnc1SCCCNCc1ccc(Cl)cc1 | inactive |
| Cc1ccc(C)c(N2CCN(C(=O)Cn3nc(C)c4sc5ccccc5c4c3=O)CC2)c1 | inactive |
| CCCCOc1ccc(CN2C(=O)C(=O)c3cc(Br)cc(C)c32)cc1OC | 4.5 µM (active) |
| Cc1cc(-c2ccccc2)n2nc(-c3ccccc3)cc2n1 | inactive |
| O=C(Cn1ncc2c3ccccc3n(Cc3ccccc3)c2c1=O)NCc1ccccn1 | inactive |
| COc1ccc(OC)c(NC(=O)C2CCN(S(=O)(=O)c3ccc(C)cc3)CC2)c1 | inactive |
| CC(CNC(=O)c1nnc(Cc2cccc(F)c2)o1)c1ccccc1 (stereo not drawn) | inactive |
